A short description of test [1]: ATG_CRE_CIS: Attagene CIS-FACTORIAL HepG2 Assay for human cAMP Responsive Element (CRE) binding protein 3 (AID 2282926). Conditions: HepG2 CRE cis-reporter, Attagene multiplexed mRNA; actives raise or lower the signal. In short, it runs like this:
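Transfected HepG2 were treated for 24 hours, then RNA was extracted and reporter cDNA amplified with sequence-specific primers. Labelled fragments were separated by capillary electrophoresis, and the CRE signal was fitted bidirectionally with DMSO as baseline.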

A short description of test [2]: ATG_AP_1_CIS: Attagene CIS-FACTORIAL HepG2 Assay for human Activator Protein 1 (AP-1) (AID 2282931). The conditions noted are these: HepG2 Attagene cis-factorial AP-1 reporter mRNA; actives raise or lower the signal. In short, it runs like this: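 HepG2 cells transiently transfected with cis-element-driven multiplex reporter units; 24 h compound exposure. Reporter mRNA quantified by RT-PCR, FAM-labelled fragments resolved by capillary electrophoresis; bidirectional fit versus DMSO baseline.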

The nature of test [3]: ATG_ISRE_CIS: Attagene CIS-FACTORIAL HepG2 Assay for human Interferon Regulatory Factor 1 (IRF1) binding to an Interferon-Stimulated Response Element (ISRE) (AID 2282948). The conditions noted are these: HepG2 ISRE cis-reporter (Attagene), mRNA transcription readout; actives raise or lower the signal. In short, it runs like this:
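Cell-based cis-reporter assay; HepG2; 24 h exposure; reporter mRNA by RT-PCR plus capillary electrophoresis fluorescence; activity in either direction scored relative to DMSO.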

Test [4] in a line: ATG_M_32_CIS: Attagene CIS-FACTORIAL HepG2 Assay for M32 Transcription Factor (Internal Marker) (AID 2282949).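 Note: background control marker of the multiplexed CIS panel rather than a real target.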 Conditions: HepG2 Attagene cis-factorial M32 reporter, mRNA; actives raise or lower the signal. In short, it runs like this:
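Following 24 h chemical exposure of HepG2 cells transiently expressing cis-promoter reporter constructs, reporter transcript levels were determined by RT-PCR with fluorescent labelling and capillary electrophoresis, then fitted bidirectionally against DMSO.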

Test [5] can be described thus: ATG_MRE_CIS: Attagene CIS-FACTORIAL HepG2 Assay for human Metal Responsive Element (MRE) (AID 2282954). Conditions: HepG2 MRE cis-reporter transcription, Attagene multiplex; actives raise or lower the signal. In short, it runs like this: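 HepG2 cells transiently transfected with multiple cis-element reporter units measure endogenous MTF1-driven transcription. After 24 h compound exposure, reporter mRNA is quantified by RT-PCR with 6-FAM labelling, HpaI digestion and capillary electrophoresis; bidirectional fits versus DMSO.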

Test [6] has as its target Paired box protein Pax-6 (Homo sapiens) (UniProt P26367). Put plainly: ATG_Pax6_CIS: Attagene CIS-FACTORIAL HepG2 Assay for human Paired Box 6 (PAX6) (AID 2282956). Conditions: HepG2 CIS-FACTORIAL PAX6 reporter transcription, RNA readout; actives raise or lower the signal. In short, it runs like this: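 Multiplexed cis-reporter HepG2 system; 24 h treatment; reporter mRNA read by RT-PCR/CE fluorescence; bidirectional fit vs DMSO.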

The nature of test [7]: ATG_PXRE_CIS: Attagene CIS-FACTORIAL HepG2 Assay for human Pregnane X Receptor Element (PXRE) (AID 2282957). Conditions: HepG2 Attagene CIS-FACTORIAL PXRE reporter, mRNA; actives raise or lower the signal. In short, it runs like this: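 Multiplexed cis-reporter assay in transiently transfected human HepG2 cells; 24 h chemical exposure. Reporter transcripts quantified by RT-PCR with fluorescent labeling and capillary electrophoresis.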

In test [8] the target is Transcription factor Sp1 (Homo sapiens) (UniProt P08047). Put plainly: ATG_Sp1_CIS: Attagene CIS-FACTORIAL HepG2 Assay for human Specificity Protein 1 (Sp1) (AID 2282961). Conditions: HepG2 Sp1 cis-reporter transcription, actives raise or lower the signal. In short, it runs like this:
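HepG2 cells transiently transfected with multiple reporter transcription units driven by cis-regulatory elements; Sp1-responsive reporter mRNA measured 24 h after dosing by RT-PCR and capillary electrophoresis fluorescence, fitted bidirectionally against DMSO baseline.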

Test [9] has as its target Signal transducer and activator of transcription 3 (Homo sapiens) (UniProt P40763). Nature of the test: ATG_STAT3_CIS: Attagene CIS-FACTORIAL HepG2 Assay for human Signal Transducer and Activator of Transcription 3 (STAT3) (AID 2282963). Conditions: HepG2, Attagene cis-factorial STAT3 reporter transcription; actives raise or lower the signal. In short, it runs like this:
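HepG2 cells transiently transfected with cis-element-driven multiple reporter transcription units; after 24 h chemical exposure, reporter mRNA measured by RT-PCR, 6-FAM primer-extension labelling, HpaI digestion and capillary electrophoresis. Bidirectional fitting versus DMSO baseline.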

Test [10] in a line: ATG_TA_CIS: Attagene CIS-FACTORIAL HepG2 Assay for human TA Basal Promoter (AID 2282964). Conditions: HepG2 Attagene CIS-factorial TA basal promoter reporter; actives raise or lower the signal. In short, it runs like this:
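Fluorescence from labelled RT-PCR reporter fragments, separated by capillary electrophoresis, gives the signal. Cells: HepG2 transiently carrying multiple reporter units, 24 h chemical dosing. Gain or loss relative to DMSO.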

Test [11] can be described thus: ATG_TCF_b_cat_CIS: Attagene CIS-FACTORIAL HepG2 Assay for human T-Cell-Factor with beta-catenin (TCF/b-cat) (AID 2282965). The conditions noted are these: HepG2 TCF/beta-catenin cis-reporter transcription, actives raise or lower the signal. In short, it runs like this: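 Using capillary electrophoresis as the read-out, labelled reporter cDNA fragments from transiently transfected HepG2 were sized and quantified. Exposure lasted 24 hours; activity in either direction was referenced to DMSO.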

Test [12] is described as follows: ATG_TGFb_CIS: Attagene CIS-FACTORIAL HepG2 Assay for human Transforming Growth Factor (TGF) (AID 2282967). The conditions noted are these: HepG2 Attagene CIS TGFb reporter, mRNA transcription; actives raise or lower the signal. In short, it runs like this:
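Bidirectional fitting relative to DMSO gave the endpoint. Underlying data: reporter mRNA from HepG2 cells carrying transiently transfected cis-regulated reporter constructs, harvested 24 h after dosing and analyzed by RT-PCR and capillary electrophoresis.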

Test [13] deals with X-box-binding protein 1 (Homo sapiens) (UniProt P17861). Nature of the test: ATG_Xbp1_CIS: Attagene CIS-FACTORIAL HepG2 Assay for human X-box Binding Protein 1 (XBP1) (AID 2282972). Conditions: HepG2 XBP1 cis-element reporter, Attagene multiplex; actives raise or lower the signal. In short, it runs like this:
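Fluorescence-labelled cDNA fragments from reporter transcripts, separated by capillary electrophoresis, give the signal. Source: HepG2 cells transfected with promoter-driven reporter units, harvested 24 h post-dose. DMSO served as reference for bidirectional curve fitting.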

The target of test [14] is Transcriptional activator Myb (Homo sapiens) (UniProt P10242). Nature of the test: ATG_Myb_CIS: Attagene CIS-FACTORIAL HepG2 Assay for human Myeloblastosis (Myb) Proto-Oncogene Transcription Factor (AID 2282986). Conditions: HepG2 Attagene CIS-FACTORIAL Myb reporter transcription; actives raise or lower the signal. In short, it runs like this: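 HepG2 cells were transiently transfected with cis-regulated multiple reporter transcription units reflecting endogenous Myb activity, then exposed to compound for 24 hours. Reporter mRNA was measured by RT-PCR with capillary electrophoresis; bidirectional fitting versus DMSO baseline.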
Sequence of Transcriptional activator Myb (Homo sapiens) (P10242 whole entry, looked up): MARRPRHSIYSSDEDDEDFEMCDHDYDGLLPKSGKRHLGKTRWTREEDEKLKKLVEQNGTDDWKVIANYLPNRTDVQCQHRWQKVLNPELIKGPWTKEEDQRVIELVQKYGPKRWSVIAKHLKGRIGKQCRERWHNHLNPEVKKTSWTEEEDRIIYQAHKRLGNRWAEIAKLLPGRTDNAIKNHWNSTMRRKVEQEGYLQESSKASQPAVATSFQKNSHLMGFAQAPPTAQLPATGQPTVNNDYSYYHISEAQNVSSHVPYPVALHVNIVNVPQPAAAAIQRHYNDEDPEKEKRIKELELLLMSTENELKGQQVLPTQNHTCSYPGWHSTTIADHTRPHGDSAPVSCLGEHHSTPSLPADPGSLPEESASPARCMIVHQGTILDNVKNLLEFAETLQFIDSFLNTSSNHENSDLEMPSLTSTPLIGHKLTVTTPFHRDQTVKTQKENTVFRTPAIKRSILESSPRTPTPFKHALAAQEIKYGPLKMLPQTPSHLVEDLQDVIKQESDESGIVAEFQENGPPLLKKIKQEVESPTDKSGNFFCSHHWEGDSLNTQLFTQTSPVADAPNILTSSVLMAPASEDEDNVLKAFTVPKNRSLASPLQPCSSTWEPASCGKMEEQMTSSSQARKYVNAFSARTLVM

Test [15] has as its target Myc proto-oncogene protein (Homo sapiens) (UniProt P01106). Nature of the test: ATG_Myc_CIS: Attagene CIS-FACTORIAL HepG2 Assay for human Myelocytomatosis (Myc) Proto-Oncogene Transcription Factor (AID 2282990). The conditions noted are these: HepG2, Attagene cis-reporter transcription factor activity; actives raise or lower the signal. In short, it runs like this:
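Multiplexed cis-reporter transcription in HepG2 cells after 24 h chemical treatment. Reporter mRNA measured by RT-PCR and capillary electrophoresis fluorescence; activity fitted bidirectionally against DMSO control.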

Test [16] can be described thus: ATG_Oct_MLP_CIS: Attagene CIS-FACTORIAL HepG2 Assay for human Octamer-Binding Transcription Factor (Oct) (AID 2282993). The conditions noted are these: HepG2 Attagene cis-factorial Oct reporter, mRNA; actives raise or lower the signal. In short, it runs like this:
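HepG2, transient MRTU transfection, cis promoter elements; 24 h dosing; RT-PCR/CE fluorescence read-out of reporter mRNA; fit both directions vs DMSO.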

The nature of test [17]: CCTE_Harrill_HTTr_Viability_MCF7: CCTE's 6-hour Cell Viability Assessment for the High-Throughput Transcriptomics (HTTr) Platform, in MCF-7 cells cultured in DMEM + 10% fetal bovine serum, Harrill Lab (AID 2284010). In short, it runs like this: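 Viability measured through PI dye exclusion by high-content imaging at 6 h post-dosing.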
Test [18] can be described thus: CCTE_Harrill_HTTr_Apoptosis_MCF7: CCTE's 6-hour Apoptosis Assessment for the High-Throughput Transcriptomics (HTTr) Platform, in MCF-7 cells cultured in DMEM + 10% fetal bovine serum, Harrill Lab (AID 2284011). In short, it runs like this: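 Apoptosis in MCF-7 cells grown in DMEM with 10% fetal bovine serum was scored after a six hour exposure by high content imaging of caspase-3/7 activation (CellEvent Caspase 3/7 Green), with DMSO serving as negative control and baseline.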

A short description of test [19]: ACEA_ER_AUC_viability: ACEA Biosciences xCELLigence Real-Time Cell Analysis on Estrogen Receptor Agonism for Viability (AID 2283782; active = hit-call score of the fitted dose curve at least 0.9, where 1 is the maximum;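 note: continuous compound exposure with impedance area under curve over 80 h; hit means loss of impedance signal meaning reduced cell growth or viability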). In short, it runs like this: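 T-47D human breast cells in phenol red-free RPMI1640 with 10% charcoal-stripped FBS were dosed with an 8-point 1:4 dilution series from 100 uM top final concentration, in duplicate. Impedance-based growth was followed for 80 h; AUC analysed versus DMSO.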

Structures are written as SMILES. Records with an inconclusive call do not appear. Active and inactive are the calls of the source. Rule for the calls, unless noted: active = hit-call score of the fitted dose curve at least 0.9, where 1 is the maximum; inactive = score below 0.9.

Sequence of X-box-binding protein 1 (Homo sapiens) (P17861 whole entry, looked up, the tested form may be a part): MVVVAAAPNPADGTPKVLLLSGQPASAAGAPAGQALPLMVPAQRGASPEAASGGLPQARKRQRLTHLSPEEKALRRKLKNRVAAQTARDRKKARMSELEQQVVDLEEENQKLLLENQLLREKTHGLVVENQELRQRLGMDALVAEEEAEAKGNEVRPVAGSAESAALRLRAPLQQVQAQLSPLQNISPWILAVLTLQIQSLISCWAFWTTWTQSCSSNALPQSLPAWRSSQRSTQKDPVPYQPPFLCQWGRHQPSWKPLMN
Sequence of Paired box protein Pax-6 (Homo sapiens) (P26367 whole entry, looked up): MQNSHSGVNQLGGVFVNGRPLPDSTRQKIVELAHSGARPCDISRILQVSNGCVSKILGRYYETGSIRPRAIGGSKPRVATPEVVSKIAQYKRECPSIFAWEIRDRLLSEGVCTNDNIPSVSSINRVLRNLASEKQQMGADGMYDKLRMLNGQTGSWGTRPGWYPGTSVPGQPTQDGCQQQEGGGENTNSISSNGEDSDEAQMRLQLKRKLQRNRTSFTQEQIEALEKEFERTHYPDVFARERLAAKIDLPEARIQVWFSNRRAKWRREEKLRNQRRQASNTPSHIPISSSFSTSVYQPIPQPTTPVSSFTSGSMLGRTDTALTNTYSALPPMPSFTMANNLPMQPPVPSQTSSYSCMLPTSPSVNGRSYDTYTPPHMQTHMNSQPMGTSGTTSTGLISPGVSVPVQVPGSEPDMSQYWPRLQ
Sequence of Signal transducer and activator of transcription 3 (Homo sapiens) (P40763 whole entry, looked up): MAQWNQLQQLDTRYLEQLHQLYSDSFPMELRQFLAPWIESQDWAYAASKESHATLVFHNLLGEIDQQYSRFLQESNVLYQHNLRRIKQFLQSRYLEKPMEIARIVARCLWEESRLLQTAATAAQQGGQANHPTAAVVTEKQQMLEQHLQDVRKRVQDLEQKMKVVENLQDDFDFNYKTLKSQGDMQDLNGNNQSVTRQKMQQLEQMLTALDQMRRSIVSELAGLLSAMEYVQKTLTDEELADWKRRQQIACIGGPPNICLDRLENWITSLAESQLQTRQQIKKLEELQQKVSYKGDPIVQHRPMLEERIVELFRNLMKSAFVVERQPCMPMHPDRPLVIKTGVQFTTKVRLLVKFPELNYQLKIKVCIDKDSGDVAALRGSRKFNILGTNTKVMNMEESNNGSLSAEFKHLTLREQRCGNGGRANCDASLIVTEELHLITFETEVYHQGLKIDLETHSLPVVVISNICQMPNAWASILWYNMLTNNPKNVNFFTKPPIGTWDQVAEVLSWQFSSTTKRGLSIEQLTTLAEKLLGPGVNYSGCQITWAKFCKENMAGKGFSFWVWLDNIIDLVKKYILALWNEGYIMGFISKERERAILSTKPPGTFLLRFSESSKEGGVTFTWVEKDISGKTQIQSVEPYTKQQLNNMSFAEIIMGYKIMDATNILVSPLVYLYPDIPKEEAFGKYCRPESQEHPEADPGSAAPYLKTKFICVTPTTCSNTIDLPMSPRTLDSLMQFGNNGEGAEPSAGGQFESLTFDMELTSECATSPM
Sequence of Transcription factor Sp1 (Homo sapiens) (P08047 whole entry, looked up): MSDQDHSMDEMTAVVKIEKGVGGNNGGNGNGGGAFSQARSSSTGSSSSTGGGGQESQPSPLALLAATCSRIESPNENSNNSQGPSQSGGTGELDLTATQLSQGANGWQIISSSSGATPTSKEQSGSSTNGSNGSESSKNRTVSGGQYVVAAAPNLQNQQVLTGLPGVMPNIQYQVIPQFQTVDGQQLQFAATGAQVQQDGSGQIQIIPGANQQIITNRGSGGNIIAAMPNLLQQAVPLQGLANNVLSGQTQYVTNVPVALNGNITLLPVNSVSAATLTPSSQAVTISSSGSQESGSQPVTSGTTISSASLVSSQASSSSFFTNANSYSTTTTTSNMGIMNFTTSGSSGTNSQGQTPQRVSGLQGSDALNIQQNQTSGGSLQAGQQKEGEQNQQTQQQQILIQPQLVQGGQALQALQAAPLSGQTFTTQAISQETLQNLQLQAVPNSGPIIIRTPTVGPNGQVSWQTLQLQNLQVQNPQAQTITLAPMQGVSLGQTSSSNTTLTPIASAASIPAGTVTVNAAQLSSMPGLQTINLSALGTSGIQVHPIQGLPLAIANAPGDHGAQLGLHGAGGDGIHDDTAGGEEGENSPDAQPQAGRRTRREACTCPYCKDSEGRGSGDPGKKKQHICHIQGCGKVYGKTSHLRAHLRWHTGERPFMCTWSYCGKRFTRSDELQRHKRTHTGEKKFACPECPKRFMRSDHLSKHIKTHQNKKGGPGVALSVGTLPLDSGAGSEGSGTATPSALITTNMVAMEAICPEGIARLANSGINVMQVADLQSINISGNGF
Sequence of Myc proto-oncogene protein (Homo sapiens) (P01106 whole entry, looked up): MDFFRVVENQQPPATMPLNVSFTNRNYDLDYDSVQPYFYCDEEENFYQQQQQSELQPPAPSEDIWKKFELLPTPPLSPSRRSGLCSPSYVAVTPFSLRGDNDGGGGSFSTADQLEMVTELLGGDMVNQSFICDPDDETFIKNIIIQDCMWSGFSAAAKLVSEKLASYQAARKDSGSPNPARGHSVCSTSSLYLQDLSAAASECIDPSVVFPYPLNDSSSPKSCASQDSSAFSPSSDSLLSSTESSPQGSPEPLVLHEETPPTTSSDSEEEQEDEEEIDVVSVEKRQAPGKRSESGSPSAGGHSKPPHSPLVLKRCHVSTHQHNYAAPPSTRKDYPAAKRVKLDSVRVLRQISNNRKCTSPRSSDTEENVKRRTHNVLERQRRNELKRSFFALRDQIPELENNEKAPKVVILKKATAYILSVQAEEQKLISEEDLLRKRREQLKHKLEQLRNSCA

Consider `CNC(=C[N+](=O)[O-])NCCSCc1csc(CN(C)C)n1`, for which the call in [1], in [2], in test [3], in test [4], in test [5] and in test [6] was inactive. Besides, the outcome in test [7], in [8], in test [9], in test [10], in [11] and in [12] was inactive. The compound was called inactive in [13], in test [14], in test [15], in test [16], in test [17] and in test [18].
For the compound `COc1ccc(C(=O)c2ccccc2O)c(O)c1`, the outcome in test [17] and in [18] was inactive.
Turning to `CCCCCC[C@@H](O)C/C=C\CCCCCCCC(=O)O`, the call in test [1], in test [3], in [4], in test [6], in [7] and in test [8] was inactive. Also, the call in test [10], in test [13], in test [15], in [16], in test [19] and in test [17] was inactive. Also, the result in test [18] was inactive. The AC50 in test [2] was 71.8 µM (active); in test [5], 139 µM (active); in test [9] it was 160 µM (active); in test [11] it was 60.1 µM (active); in test [12] it was 115 µM (active); in test [14] it was 123 µM (active).
Take `O=S(=O)(O)c1cccc2ccccc12`: the result in test [1], in test [2], in test [3], in test [4], in test [5] and in test [6] was inactive. In addition, the compound was called inactive in test [7], in test [8], in test [9], in test [10], in [11] and in [12]. Moreover, the result in [13], in test [14], in [15], in test [16] and in test [19] was inactive.
In the case of `C=CC(C)(CCC=C(C)C)OC(=O)c1ccccc1` (stereo unspecified), the compound was called inactive in test [1], in test [3], in test [4], in test [6], in test [8] and in test [9]. Besides, the compound was classed as inactive in test [10], in test [11], in [12], in test [13], in test [14] and in test [16]. Besides, the AC50 in [2] was 127 µM (active); in test [5], 177 µM (active); in test [7] it was 6.33 µM (active); in test [15], 131 µM (active); in test [19] it was 72.6 µM (active).
On to `CC(C)CC(=O)CC(C)C`, for which the call in test [1], in [2], in test [3], in test [4], in [5] and in [6] was inactive. Further, the compound was called inactive in test [7], in test [8], in test [9], in test [10], in test [11] and in test [12]. The compound was classed as inactive in [13], in [14], in test [15], in test [16], in [17] and in test [18].

Values taken from PubChem BioAssay (EPA / NIEHS).
